Holding throughout (experiment): log2 fold change, soluble protein after heating vs DMSO (PISA); higher = thermal stabilisation; K562 lysate, 10 uM; active = over 0.2 and 3.5 SD of the protein, either way, in both replicates (recomputed)
Compound in one assay: C#Cc1cccc(Nc2ncnc3cc(OCCOC)c(OCCOC)cc23)c1 [erlotinib]
The essentials:
(§1)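 Soluble protein was defined as the supernatant remaining after 21,000xg for 90 min, following pooling of heated aliquots and adjustment to 0.5% NP-40 at 4°C. Before that, crude K562 extract at 1 mg/mL protein in PBS pH 7.4 with 1 mM MgCl2 was treated with 10 μM compound for 30 min and heated for 3 min across 48°C-58°C. Quantification used TMTpro 16plex LC-MS/MS with channel sums equalised, and values are log-two fold changes in thermal stability relative to solvent controls from duplicates.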

Compound in assay [1]: C/C(=N\NC(=O)C1=CC(=CC=C1)S(=O)(=O)N2CCOCC2)/C3=C(C=CC(=C3)Cl)O
The essentials: as §1

Compound in assay [2]: C1=CC(=CC=C1C2=NC3=C(N2)C=C(C=C3)C(=O)N)OC4=CC=C(C=C4)Cl
The essentials:
as §1

Compound in assay [3]: C1=CC2=C(C=CC(=C2)/C=C\3/C(=O)NC(=NCC4=CC=CS4)S3)N=C1
Summed up:
as §1

Compound in assay [4]: C1=CC2=NC=CN=C2C=C1/C=C/3\C(=O)NC(=O)S3
The essentials:
as §1

Compound in assay [5]: C1=CC=C(C=C1)C2=NC(=C(N2)C3=CC=NC=C3)C4=CC(=C(C=C4)Cl)O
The essentials: as §1

Compound in assay [6]: C1=CC=C2C(=C1)C3=NNC4=CC=CC(=C43)C2=O
The essentials: as §1

Compound in assay [7]: C1CCN(C1)C(=O)NC2=CC=CC(=C2)NC3=NC=C(C(=N3)NCCC4=CN=CN4)Br
Summed up: as §1

Compound in assay [8]: C1CN(CCC1(CC2=CC=C(C=C2)Cl)N)C3=NC=NC4=C3C=CN4
The essentials: as §1

Compound in a further assay: C1COCCN1CCN2C3=CC=CC=C3N=C2NC(=O)C4=CC(=CC=C4)[N+](=O)[O-] [IRAK-1-4 Inhibitor I]
The essentials: as §1

Of roughly 8,800 targets only a part is listed; those with a hit were picked by preference. About 0.5% of all pairs of compound and target were hits. A number with no mark means an inactive call.

UniProt Q14542, sequence (Q14542 whole entry, looked up): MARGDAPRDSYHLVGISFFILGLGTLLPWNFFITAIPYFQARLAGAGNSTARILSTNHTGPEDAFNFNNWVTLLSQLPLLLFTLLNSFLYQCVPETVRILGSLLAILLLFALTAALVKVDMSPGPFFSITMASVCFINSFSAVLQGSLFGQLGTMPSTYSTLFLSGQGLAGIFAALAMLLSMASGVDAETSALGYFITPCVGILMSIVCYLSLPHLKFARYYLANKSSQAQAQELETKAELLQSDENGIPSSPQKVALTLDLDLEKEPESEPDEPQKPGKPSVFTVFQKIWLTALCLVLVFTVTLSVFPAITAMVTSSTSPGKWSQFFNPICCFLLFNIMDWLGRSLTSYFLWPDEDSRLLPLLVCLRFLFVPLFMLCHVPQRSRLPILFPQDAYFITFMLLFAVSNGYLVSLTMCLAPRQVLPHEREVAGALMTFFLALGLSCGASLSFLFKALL
UniProt Q9H2D1, sequence (Q9H2D1 whole entry, looked up): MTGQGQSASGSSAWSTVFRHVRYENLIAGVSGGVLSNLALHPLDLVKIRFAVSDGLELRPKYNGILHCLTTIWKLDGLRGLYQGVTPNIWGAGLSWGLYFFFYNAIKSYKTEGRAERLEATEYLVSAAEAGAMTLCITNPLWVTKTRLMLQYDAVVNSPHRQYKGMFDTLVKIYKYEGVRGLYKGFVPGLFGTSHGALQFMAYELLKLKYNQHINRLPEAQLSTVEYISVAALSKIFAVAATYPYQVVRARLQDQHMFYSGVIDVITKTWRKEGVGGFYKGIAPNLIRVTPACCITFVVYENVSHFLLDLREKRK
UniProt Q01130, sequence (Q01130 whole entry, looked up): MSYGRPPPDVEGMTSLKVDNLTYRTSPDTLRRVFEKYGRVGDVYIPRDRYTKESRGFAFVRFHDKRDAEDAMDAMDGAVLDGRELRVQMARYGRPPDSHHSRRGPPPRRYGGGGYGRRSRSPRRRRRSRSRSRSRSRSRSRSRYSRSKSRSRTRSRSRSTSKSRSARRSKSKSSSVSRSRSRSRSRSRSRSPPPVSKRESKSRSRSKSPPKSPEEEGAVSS
UniProt Q6NXT6, sequence (Q6NXT6 whole entry, looked up): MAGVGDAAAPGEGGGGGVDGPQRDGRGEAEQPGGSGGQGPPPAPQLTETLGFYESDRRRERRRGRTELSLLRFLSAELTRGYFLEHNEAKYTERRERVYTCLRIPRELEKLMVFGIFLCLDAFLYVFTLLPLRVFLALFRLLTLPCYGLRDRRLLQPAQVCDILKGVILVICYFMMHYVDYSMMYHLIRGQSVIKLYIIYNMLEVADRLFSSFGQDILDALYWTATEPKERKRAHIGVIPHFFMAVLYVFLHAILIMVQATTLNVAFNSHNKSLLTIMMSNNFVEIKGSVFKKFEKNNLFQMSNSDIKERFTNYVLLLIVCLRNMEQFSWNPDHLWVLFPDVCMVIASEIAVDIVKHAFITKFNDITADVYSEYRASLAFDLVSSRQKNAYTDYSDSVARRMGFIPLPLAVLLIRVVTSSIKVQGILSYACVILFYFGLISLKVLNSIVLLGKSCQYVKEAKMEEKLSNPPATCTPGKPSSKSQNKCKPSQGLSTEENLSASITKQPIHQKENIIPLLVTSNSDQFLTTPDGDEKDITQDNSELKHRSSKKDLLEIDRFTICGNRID
UniProt Q01650, sequence (Q01650 whole entry, looked up): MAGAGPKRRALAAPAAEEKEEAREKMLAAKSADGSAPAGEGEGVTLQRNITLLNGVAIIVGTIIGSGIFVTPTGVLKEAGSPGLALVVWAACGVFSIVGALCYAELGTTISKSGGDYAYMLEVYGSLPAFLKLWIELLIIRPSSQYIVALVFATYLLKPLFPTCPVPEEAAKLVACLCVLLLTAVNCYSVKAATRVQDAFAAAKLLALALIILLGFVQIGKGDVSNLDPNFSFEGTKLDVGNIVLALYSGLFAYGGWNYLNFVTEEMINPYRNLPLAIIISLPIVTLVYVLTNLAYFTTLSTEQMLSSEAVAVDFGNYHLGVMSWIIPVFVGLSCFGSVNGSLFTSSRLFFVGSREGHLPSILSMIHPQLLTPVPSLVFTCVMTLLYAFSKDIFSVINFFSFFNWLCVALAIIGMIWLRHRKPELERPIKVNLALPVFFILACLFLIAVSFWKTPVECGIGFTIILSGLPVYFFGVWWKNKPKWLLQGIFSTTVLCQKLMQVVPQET
UniProt P35270, sequence (P35270 whole entry, looked up): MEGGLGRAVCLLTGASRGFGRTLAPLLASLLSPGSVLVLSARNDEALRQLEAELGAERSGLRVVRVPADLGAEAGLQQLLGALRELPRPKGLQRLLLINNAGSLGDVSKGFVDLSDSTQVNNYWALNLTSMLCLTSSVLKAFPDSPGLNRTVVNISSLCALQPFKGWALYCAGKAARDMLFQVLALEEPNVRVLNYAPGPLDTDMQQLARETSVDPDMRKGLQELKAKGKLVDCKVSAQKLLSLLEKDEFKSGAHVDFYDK
UniProt Q9UHW9, sequence (Q9UHW9 whole entry, looked up): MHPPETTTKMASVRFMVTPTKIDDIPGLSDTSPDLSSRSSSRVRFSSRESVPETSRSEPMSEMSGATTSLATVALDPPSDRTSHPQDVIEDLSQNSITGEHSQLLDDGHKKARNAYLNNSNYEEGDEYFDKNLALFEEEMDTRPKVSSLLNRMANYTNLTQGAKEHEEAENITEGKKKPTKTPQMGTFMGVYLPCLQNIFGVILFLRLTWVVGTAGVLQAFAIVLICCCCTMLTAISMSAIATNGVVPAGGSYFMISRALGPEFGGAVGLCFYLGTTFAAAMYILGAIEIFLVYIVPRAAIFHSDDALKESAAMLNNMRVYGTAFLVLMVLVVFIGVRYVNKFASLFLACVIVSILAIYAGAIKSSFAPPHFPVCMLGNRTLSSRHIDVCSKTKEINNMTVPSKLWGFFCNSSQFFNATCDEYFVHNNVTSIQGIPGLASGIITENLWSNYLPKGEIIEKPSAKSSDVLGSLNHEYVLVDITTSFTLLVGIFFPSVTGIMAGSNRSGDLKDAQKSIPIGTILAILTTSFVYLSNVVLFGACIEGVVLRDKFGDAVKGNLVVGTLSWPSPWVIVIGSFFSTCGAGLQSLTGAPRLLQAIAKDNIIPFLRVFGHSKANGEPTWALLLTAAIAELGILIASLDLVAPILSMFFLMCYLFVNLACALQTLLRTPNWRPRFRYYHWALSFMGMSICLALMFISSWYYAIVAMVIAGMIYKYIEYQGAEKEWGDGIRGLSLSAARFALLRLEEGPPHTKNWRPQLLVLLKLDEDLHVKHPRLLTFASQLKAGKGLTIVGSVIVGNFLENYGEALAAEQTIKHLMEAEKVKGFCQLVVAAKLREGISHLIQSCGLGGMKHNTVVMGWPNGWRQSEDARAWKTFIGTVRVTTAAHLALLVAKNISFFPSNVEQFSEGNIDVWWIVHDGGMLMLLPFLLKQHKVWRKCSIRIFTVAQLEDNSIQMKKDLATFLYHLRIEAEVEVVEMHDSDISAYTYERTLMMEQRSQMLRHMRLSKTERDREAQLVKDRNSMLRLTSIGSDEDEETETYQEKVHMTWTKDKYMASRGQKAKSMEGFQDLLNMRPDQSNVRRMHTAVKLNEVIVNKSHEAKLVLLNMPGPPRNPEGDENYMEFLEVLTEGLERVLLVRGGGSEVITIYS
UniProt Q7L8J4, sequence (Q7L8J4 whole entry, looked up): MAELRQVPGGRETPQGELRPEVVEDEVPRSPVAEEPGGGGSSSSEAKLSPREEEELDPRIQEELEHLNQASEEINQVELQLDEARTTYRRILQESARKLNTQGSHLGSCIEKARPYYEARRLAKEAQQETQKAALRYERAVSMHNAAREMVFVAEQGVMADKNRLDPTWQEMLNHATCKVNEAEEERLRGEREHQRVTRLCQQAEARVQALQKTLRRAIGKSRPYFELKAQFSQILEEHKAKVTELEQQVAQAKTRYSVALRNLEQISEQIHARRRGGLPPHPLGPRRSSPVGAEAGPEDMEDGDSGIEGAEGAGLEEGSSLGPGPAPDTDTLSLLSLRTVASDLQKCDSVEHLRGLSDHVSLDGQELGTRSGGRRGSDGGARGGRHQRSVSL
UniProt Q8WU79, sequence (Q8WU79 whole entry, looked up): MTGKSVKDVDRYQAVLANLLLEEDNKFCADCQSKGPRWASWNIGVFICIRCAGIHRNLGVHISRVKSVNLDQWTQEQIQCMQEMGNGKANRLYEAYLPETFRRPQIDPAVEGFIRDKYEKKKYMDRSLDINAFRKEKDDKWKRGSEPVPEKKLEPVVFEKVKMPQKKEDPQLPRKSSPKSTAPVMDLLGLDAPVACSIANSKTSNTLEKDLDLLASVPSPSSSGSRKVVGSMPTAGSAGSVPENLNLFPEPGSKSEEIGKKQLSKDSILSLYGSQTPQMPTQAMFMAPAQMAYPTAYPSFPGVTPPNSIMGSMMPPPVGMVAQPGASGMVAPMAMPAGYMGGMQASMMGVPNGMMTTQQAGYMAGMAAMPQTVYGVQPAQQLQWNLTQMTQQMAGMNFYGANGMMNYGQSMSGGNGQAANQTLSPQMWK
UniProt Q13242, sequence (Q13242 whole entry, looked up): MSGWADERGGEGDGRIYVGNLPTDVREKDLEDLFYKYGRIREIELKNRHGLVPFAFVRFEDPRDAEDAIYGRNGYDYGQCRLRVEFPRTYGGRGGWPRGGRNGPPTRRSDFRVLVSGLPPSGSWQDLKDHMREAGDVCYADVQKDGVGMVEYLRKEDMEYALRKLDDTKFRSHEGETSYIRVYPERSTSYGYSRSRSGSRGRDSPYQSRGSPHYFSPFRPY
UniProt Q9UJC5, sequence (Q9UJC5 whole entry, looked up): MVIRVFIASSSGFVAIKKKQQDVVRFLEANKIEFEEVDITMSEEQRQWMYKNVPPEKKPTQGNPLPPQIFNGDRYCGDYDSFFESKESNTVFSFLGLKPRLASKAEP
UniProt O95926, sequence (O95926 whole entry, looked up): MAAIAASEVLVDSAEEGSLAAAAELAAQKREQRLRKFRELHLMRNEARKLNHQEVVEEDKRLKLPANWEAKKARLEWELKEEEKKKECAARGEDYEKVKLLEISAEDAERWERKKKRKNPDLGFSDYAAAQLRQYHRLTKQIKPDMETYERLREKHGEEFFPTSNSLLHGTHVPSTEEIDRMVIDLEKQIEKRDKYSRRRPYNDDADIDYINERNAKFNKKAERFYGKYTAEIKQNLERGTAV

Turning to SLC29A2 (UniProt Q14542), the log2 fold change was -0.147 with erlotinib; 0.016 in assay [1]; -0.04 in assay [2]; 0.013 in assay [3]; -0.028 in assay [4]; -0.033 in assay [5]. The log2 fold change in assay [6] was 0.018; in assay [7] it was 0.018; in assay [8], 0.085; with IRAK-1-4 Inhibitor I it was 0.102.
Take SLC12A6 (UniProt Q9UHW9): the log2 fold change with erlotinib is -0.014; in [1] it was -0.073; in assay [2], -0.047; in assay [3] it was 0.013; in assay [4], -0.006; in assay [5], -0.028. For the same target, the log2 fold change was -0.01 in assay [6], -0.024 in assay [7], 0.068 in assay [8] and -0.01 with IRAK-1-4 Inhibitor I.
Consider TAPT1 (UniProt Q6NXT6), for which the log2 fold change is 0 in the assay with erlotinib; -0.092 in assay [1]; 0.068 in [2]; -0.038 in [3]; -0.001 in assay [4]; -0.059 in assay [5]. Besides, the log2 fold change in [6] was -0.039; in [7], -0.059; in [8], 0.01; in the assay with IRAK-1-4 Inhibitor I, 0.002.
SLC7A5 (UniProt Q01650): the log2 fold change in the assay with erlotinib was 0.001; in [1] it was -0.009; in assay [2], -0.029; in assay [3], -0.015; in [4], 0.02; in [5], 0.007. The log2 fold change in assay [6] was -0.008; in [7] it was 0.019; in assay [8], -0.006; in the assay with IRAK-1-4 Inhibitor I, 0.021.
On to SNRPD2 (UniProt P62316), for which the log2 fold change is 0.019 with erlotinib; 0.005 in [1]; 0.058 in assay [2]; -0.004 in [3]; -0.018 in [4]; -0.001 in [5]. Moreover, the log2 fold change in [6] was -0.035; in [7], 0.004; in assay [8], -0.008; in the assay with IRAK-1-4 Inhibitor I it was 0.004.
Take SH3BGRL2 (UniProt Q9UJC5): the log2 fold change with erlotinib is 0.007; in assay [1], -0.109; in [2] it was 0.035; in assay [3] it was 0.045; in assay [4] it was -0.049; in assay [5], 0.01. Further, the log2 fold change was 0.018 in [6], -0.087 in [7], 0.034 in assay [8] and 0.007 with IRAK-1-4 Inhibitor I.
On to SRSF2 (UniProt Q01130), for which the log2 fold change with erlotinib is 0.005; in [1], 0.041; in assay [2] it was 0.026; in assay [3], -0.038; in assay [4] it was -0.018; in [5], -0.017. Moreover, the log2 fold change is -0.031 in [6], 0.023 in assay [7], -0.037 in [8] and 0.04 with IRAK-1-4 Inhibitor I.
As for SRSF9 (UniProt Q13242), the log2 fold change in the assay with erlotinib is 0.027; in assay [1], 0.263 (active); in assay [2], 0.007; in assay [3], 0.077; in assay [4], 0.052; in assay [5], -0.01. The log2 fold change in [6] was 0.097; in assay [7] it was 0.072; in assay [8], 0.007; in the assay with IRAK-1-4 Inhibitor I, 0.012.
For SPR (UniProt P35270), the log2 fold change with erlotinib was -0.027; in [1], 0.014; in assay [2] it was -0.021; in [3], 0.056; in [4] it was 0.049; in assay [5], 1.04 (active). Further, the log2 fold change is 0.013 in assay [6], 0.008 in assay [7], -0.041 in [8] and 0.049 in the assay with IRAK-1-4 Inhibitor I.
As for SYF2 (UniProt O95926), the log2 fold change in the assay with erlotinib is 0; in assay [1] it was 0.043; in [2] it was 0.037; in assay [3], -0.025; in assay [4] it was -0.015; in assay [5], 0.037. The log2 fold change is 0.063 in assay [6], -0.048 in [7], 0 in assay [8] and -0.057 with IRAK-1-4 Inhibitor I.
Regarding SH3BP5L (UniProt Q7L8J4), the log2 fold change was 0.001 with erlotinib; -0.156 in assay [1]; 0.004 in assay [2]; -0.058 in assay [3]; -0.032 in assay [4]; 0.003 in assay [5]. The log2 fold change in [6] was 0.065; in assay [7] it was -0.019; in [8], 0; with IRAK-1-4 Inhibitor I, 0.
Take SMAP2 (UniProt Q8WU79): the log2 fold change with erlotinib was -0.009; in assay [1] it was -0.018; in assay [2] it was 0.073; in assay [3], 0; in assay [4], 0.023; in assay [5], -0.2. Moreover, the log2 fold change in assay [6] is 0.015; in assay [7] it was 0.037; in assay [8], 0.023; with IRAK-1-4 Inhibitor I it was 0.044.
As to SHKBP1 (UniProt Q8TBC3), the log2 fold change in the assay with erlotinib was -0.005; in [1], -0.064; in assay [2], 0.058; in assay [3], 0.004; in assay [4] it was 0.011; in assay [5] it was 0.01. For the same target, the log2 fold change in assay [6] was -0.018; in assay [7], 0.076; in assay [8], 0.189; with IRAK-1-4 Inhibitor I, 0.022.
Regarding SLC25A32 (UniProt Q9H2D1), the log2 fold change in the assay with erlotinib is 0.035; in [1], 0.02; in assay [2], -0.062; in [3], 0.011; in [4], -0.013; in assay [5], -0.027. Further, the log2 fold change in assay [6] was 0.056; in assay [7], 0.018; in assay [8] it was -0.002; in the assay with IRAK-1-4 Inhibitor I, 0.029.
Consider SPG11 (UniProt Q96JI7), for which the log2 fold change with erlotinib is 0.05; in assay [1], 0.033; in assay [2], 0.005; in assay [3], -0.012; in assay [4], 0.333; in assay [5], 0.076. Also, the log2 fold change in assay [6] was 0.025; in [7], -0.016; in assay [8] it was 0.019; with IRAK-1-4 Inhibitor I, 0.023.
